The values below come from the supplement of paper PMC10503962.

The experiment concerns Trichuris muris adult worms. Nature of the experiment: mean motility score (Paragon pixel variance) of adult worms (arbitrary units); higher = more motile worms, i.e. less anthelmintic effect; extreme values may be limits of the assay. Particulars: 100 µM; 24 h. Here is the method: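 Primary ex vivo screen of 409 approved drugs against adult Trichuris muris worms: one worm per well in RPMI-1640 with penicillin/streptomycin, 100 µM drug in 1% DMSO, 37 °C, 5% CO2 for 24 h. Motility was recorded with INVAPP (200-frame movies) and scored with the Paragon pixel-variance algorithm. Values are means of triplicate wells run on three occasions; levamisole was the positive control and DMSO the negative control.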
As to `O=C1c2ccccc2C(=O)C1c1ccccc1` [phenindione], the mean motility score stood at 4420.
As for `CCOC(=O)[C@H](CCc1ccccc1)N[C@H]1CCc2ccccc2N(CC(=O)O)C1=O.Cl` [benazepril hydrochloride], the figure is 2030.
As for `CCCCOc1ccc(C(=O)CCN2CCCCC2)cc1.Cl` [dyclonine hydrochloride], the figure is 3270; as for `O=C(c1ccc(F)cc1)C1CCN(CCn2c(=O)[nH]c3ccccc3c2=O)CC1` [ketanserin], 3020.
As for `CN1CC(=O)N2[C@H](c3ccc4c(c3)OCO4)c3[nH]c4ccccc4c3C[C@@H]2C1=O` [tadalafil], the figure is 990; as for `NNCCc1ccccc1` [phenelzine], 3810.
Consider `CCCCNc1cc(C(=O)O)cc(S(N)(=O)=O)c1Oc1ccccc1` [bumetanide], for which the mean motility score worked out at 4880.
To `OCc1ccccc1` [benzyl alcohol] belongs 2390; to `CCOc1cc2ncc(C#N)c(Nc3ccc(OCc4ccccn4)c(Cl)c3)c2cc1NC(=O)/C=C/CN(C)C` [neratinib], 1890; to `CC1=CC(=O)c2ccccc2C1=O` [menadione], 361.
To `CCn1cc(C(=O)O)c(=O)c2cc(F)c(N3CCNCC3)cc21` [norfloxacin] belongs 1950.
Take `Br.CCCCCCCCCCCCCCCC[N+](C)(C)CCN(Cc1ccc(OC)cc1)c1ncccn1` [thonzonium bromide]: the mean motility score came to 0.
As for `CC1(C)S[C@@H]2[C@H](NC(=O)COc3ccccc3)C(=O)N2[C@H]1C(=O)O` [penicillin V], the figure is 1470.
To `N=C(NCCCCCCNC(=N)NC(=N)Nc1ccc(Cl)cc1)NC(=N)Nc1ccc(Cl)cc1` [chlorhexidine] belongs 320; to `CNCC[C@H](Oc1cccc2ccccc12)c1cccs1.Cl` [duloxetine hydrochloride], 2.67.
To `C=CC[C@@H]1/C=C(\C)C[C@H](C)C[C@H](OC)[C@H]2O[C@@](O)(C(=O)C(=O)N3CCCC[C@H]3C(=O)O[C@H](/C(C)=C/[C@@H]3CC[C@@H](O)[C@H](OC)C3)[C@H](C)[C@@H](O)CC1=O)[C@H](C)C[C@@H]2OC` [tacrolimus] belongs 0; to `CCCCNc1ccc(C(=O)OCCN(C)C)cc1` [tetracaine], 4810.
`CCOC(=O)[C@H](CCc1ccccc1)N[C@@H](C)C(=O)N1Cc2cc(OC)c(OC)cc2C[C@H]1C(=O)O.Cl` [moexipril hydrochloride] registered a mean motility score of 3680.
As for `CCc1cccc2c3c([nH]c12)C(CC)(CC(=O)O)OCC3` (stereo not given) [etodolac], the figure is 2190; as for `CNC1(C)[C@H]2CC[C@H](C2)C1(C)C.Cl` (stereo not given in full) [mecamylamine hydrochloride], 3150; as for `CCCNC(=O)NS(=O)(=O)c1ccc(Cl)cc1` [chlorpropamide], 2860.
The compound `Nc1cc(C(F)(F)F)c(-c2cc(N3CCOCC3)nc(N3CCOCC3)n2)cn1` [buparlisib] displayed a mean motility score of 3960.
To `c1cnc(N2CCN(Cc3ccc4c(c3)OCO4)CC2)nc1` [piribedil] belongs 1950.
To `CC(c1cc2ccccc2s1)N(O)C(N)=O` (stereo not given) [zileuton] belongs 3310; to `CCN1CC(CCN2CCOCC2)C(c2ccccc2)(c2ccccc2)C1=O.Cl` (stereo not given) [doxapram hydrochloride], 1820; to `O=C1O[C@H](CO)[C@@H](O)[C@H](O)[C@H]1O` [gluconolactone], 2100.
As to `C[C@]12CC[C@@H]3c4ccc(O)cc4CC[C@H]3[C@@H]1CCC2=O` [estrone], the mean motility score turned out to be 2280.
As for `Cc1[nH]c(/C=C2\C(=O)Nc3ccccc32)c(C)c1CCC(=O)O` [orantinib], the figure is 3560; as for `Cc1nc(Nc2ncc(C(=O)Nc3c(C)cccc3Cl)s2)cc(N2CCN(CCO)CC2)n1` [dasatinib], 1190.
To `O=C(CCCN1CCC(O)(c2ccc(Cl)cc2)CC1)c1ccc(F)cc1` [haloperidol] belongs 2820.
As for `Cc1c(C)c2c(c(C)c1O)CC[C@@](C)(CCC[C@H](C)CCC[C@H](C)CCCC(C)C)O2` [vitamin E], the figure is 2950.
Turning to `O=C(O)COc1ccc(C(=O)c2cccs2)c(Cl)c1Cl` [ticrynafen], the mean motility score was 3440.
As for `CNC[C@H](O)c1ccc(O)c(O)c1` [epinephrine], the figure is 3270; as for `CCN(CC)CCNC(=O)c1cc(Cl)c(N)cc1OC` [metoclopramide], 3210.
To `O=C(NCCO[N+](=O)[O-])c1cccnc1` [nicorandil] belongs 2790; to `COC(=O)[C@H](c1ccccc1Cl)N1CCc2sccc2C1` [clopidogrel], 2110.
To `C[C@@H]1C[C@H]2[C@@H]3CCC4=CC(=O)C=C[C@]4(C)[C@@]3(F)[C@@H](O)C[C@]2(C)[C@@]1(O)C(=O)CO` [dexamethasone] belongs 1780; to `CN(C)CCCN1c2ccccc2Sc2ccc(Cl)cc21` [chlorpromazine], 0; to `CCc1nc(N)nc(N)c1-c1ccc(Cl)cc1` [pyrimethamine], 2930.
With `CCC1(c2ccccc2)C(=O)NCNC1=O` [primidone], the mean motility score was 3160.
